Our source for the outcome and AC50 values is PubChem BioAssay (EPA / NIEHS).

In general, AC50 refers to the midpoint of the concentration-response curve, whichever way the signal moves.

The source made the active and inactive calls. How the source made its calls: active means hit-call score of the fitted dose curve at least 0.9, where 1 is the maximum; inactive means score below 0.9.

Conditions in all cases: mRNA level, 48 h; actives raise or lower the signal
Read-out in experiment [1]: Early growth response protein 1 (EGR1) transcription factor, EGR1 (gene 1958)
Briefly: LTEA_HepaRG_EGR1: Life Technologies and Expression Analysis (LTEA) Assay for Early growth response protein 1 (EGR1) transcription factor using HepaRG (AID 2283490). An outline of the steps: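 Differentiated human HepaRG cells in serum-free induction medium were exposed in duplicate for 48 h to eight concentrations (top 100 uM, half-log steps) in 0.5% DMSO. EGR1 mRNA was quantified by qRT-PCR, normalized to ACTB, GAPDH and POLR2A, and fitted bidirectionally versus DMSO.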

Read-out in experiment [2]: Ezrin (EZR), EZR (gene 7430)
Briefly: LTEA_HepaRG_EZR: Life Technologies and Expression Analysis (LTEA) Assay for Ezrin (EZR) using HepaRG (AID 2283491). The procedure, abridged:
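Gain or loss of EZR mRNA is scored relative to 0.5% DMSO in human HepaRG cultures treated 48 h with test chemicals in duplicate, eight half-log concentrations from 100 uM.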

Read-out in experiment [3]: Cytochrome P450 3A7 (Homo sapiens) (UniProt P24462)
The experiment can be described thus: LTEA_HepaRG_CYP3A7: Life Technologies and Expression Analysis (LTEA) Assay for CYP3A7 using HepaRG (AID 2283492). An outline of the steps:
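Cells were thawed, plated, cultured 48 h, then treated for a further 48 h with chemicals (eight-point half-log series from 100 uM, 0.5% DMSO). RNA was isolated and CYP3A7 expression quantified by qRT-PCR normalised to ACTB, GAPDH and POLR2A.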

Read-out in experiment [4]: CYP3A5 (gene 1577)
Briefly: LTEA_HepaRG_CYP3A5: Life Technologies and Expression Analysis (LTEA) Assay for CYP3A5 using HepaRG (AID 2283493). The procedure, abridged:
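mRNA induction or loss of CYP3A5 assessed in HepaRG after 48 h dosing, 100 uM top concentration, duplicate wells; TaqMan qRT-PCR with ACTB, GAPDH, POLR2A normalization; 0.5% DMSO as negative control.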

Read-out in experiment [5]: Fatty Acid-Binding Protein 1 (FABP1), FABP1 (gene 2168)
The experiment can be described thus: LTEA_HepaRG_FABP1: Life Technologies and Expression Analysis (LTEA) Assay for Fatty Acid-Binding Protein 1 (FABP1) using HepaRG (AID 2283494). An outline of the steps:
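Differentiated human HepaRG cells were exposed in duplicate for 48 h in serum-free induction medium to 8-point half-log concentration series topping at 100 uM in 0.5% DMSO. FABP1 mRNA measured by TaqMan qRT-PCR, normalized to ACTB/GAPDH/POLR2A; bidirectional fit versus DMSO.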

Read-out in experiment [6]: Cytochrome P450 4A22 (Homo sapiens) (UniProt Q5TCH4)
Briefly: LTEA_HepaRG_CYP4A22: Life Technologies and Expression Analysis (LTEA) Assay for Cytochrome P450 4A22 (CYP4A22) using HepaRG (AID 2283495). An outline of the steps:
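Cryopreserved HepaRG cells, plated and cultured 48 h, then switched to serum-free induction medium and treated 48 h (duplicates, up to 100 uM, half-log steps, 0.5% DMSO). Expression change of CYP4A22 was fitted bidirectionally against vehicle.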

Read-out in experiment [7]: Cytochrome P450 7A1 (Homo sapiens) (UniProt P22680)
Briefly: LTEA_HepaRG_CYP7A1: Life Technologies and Expression Analysis (LTEA) Assay for Cytochrome P450 7A1 (CYP7A1) using HepaRG (AID 2283496). An outline of the steps: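 Gene expression endpoint in human HepaRG liver cells treated for 48 h with test chemicals (up to 100 uM, 0.5% DMSO). Values come from bidirectional concentration-response fitting versus DMSO.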

Read-out in experiment [8]: Glutamate-cysteine ligase catalytic (GCLC), GCLC (gene 2729)
The experiment can be described thus: LTEA_HepaRG_GCLC: Life Technologies and Expression Analysis (LTEA) Assay for Glutamate-cysteine ligase catalytic (GCLC) using HepaRG (AID 2283498). An outline of the steps: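 Differentiated human HepaRG cells, plated 48 h then switched to serum-free induction medium, were exposed in duplicate for 48 h to 8 half-log concentrations topping at 100 uM in 0.5% DMSO. GCLC mRNA was quantified by qRT-PCR against ACTB, GAPDH and POLR2A.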

Read-out in experiment [9]: growth arrest and DNA damage 45 (GADD45G), GADD45G (gene 10912)
Briefly: LTEA_HepaRG_GADD45G: Life Technologies and Expression Analysis (LTEA) Assay for growth arrest and DNA damage 45 (GADD45G) using HepaRG (AID 2283499). An outline of the steps:
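Human hepatic HepaRG line treated 48 h with chemicals (eight concentrations, half-log steps from 100 uM); transcript induction or repression of GADD45G scored by qRT-PCR versus DMSO vehicle.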

Read-out in experiment [10]: Glutamate-cysteine ligase regulatory (GCLM), GCLM (gene 2730)
Briefly: LTEA_HepaRG_GCLM: Life Technologies and Expression Analysis (LTEA) Assay for Glutamate-cysteine ligase regulatory (GCLM) using HepaRG (AID 2283500). The procedure, abridged: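 Human liver HepaRG cultures receive test chemicals for 48 hours at up to 100 uM in 0.5% DMSO. GCLM expression is measured by qRT-PCR and analysed for increases or decreases against vehicle.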

Read-out in experiment [11]: Hypoxia-inducible factor 1-alpha (Homo sapiens) (UniProt Q16665)
Briefly: LTEA_HepaRG_HIF1A: Life Technologies and Expression Analysis (LTEA) Assay for Hypoxia-inducible factor 1 (HIF1A) Trancription factor using HepaRG (AID 2283503). The procedure, abridged:
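HepaRG, 48 h exposure, 8-pt half-log series from 100 uM, 0.5% DMSO vehicle, duplicates. Readout: HIF1A transcript by qRT-PCR (Fluidigm array), housekeeping-normalised. Bidirectional curve fit vs DMSO baseline.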

Read-out in experiment [12]: 3-Hydroxy-3-Methylglutaryl-CoA Synthase 2 (HMGCS2), HMGCS2 (gene 3158)
The experiment can be described thus: LTEA_HepaRG_HMGCS2: Life Technologies and Expression Analysis (LTEA) Assay for 3-Hydroxy-3-Methylglutaryl-CoA Synthase 2 (HMGCS2) using HepaRG (AID 2283504). The procedure, abridged:
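Expression of HMGCS2 in human HepaRG liver cells is measured by qRT-PCR 48 h after dosing (highest 100 uM, half-log series, 0.5% DMSO). Values come from bidirectional concentration-response fitting with DMSO as baseline.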

Read-out in experiment [13]: HGF (gene 3082)
The experiment can be described thus: LTEA_HepaRG_HGF: Life Technologies and Expression Analysis (LTEA) Assay for Hepatocyte Growth Facto (HGF) using HepaRG (AID 2283505). The procedure, abridged: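 Gain or loss of HGF mRNA in human HepaRG liver cells after 48 h chemical exposure; eight concentrations up to 100 uM with 0.5% DMSO vehicle, quantified by TaqMan qRT-PCR.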

Read-out in experiment [14]: Intercellular Adhesion Molecule 1 (ICAM1), ICAM1 (gene 3383)
Briefly: LTEA_HepaRG_ICAM1: Life Technologies and Expression Analysis (LTEA) Assay for Intercellular Adhesion Molecule 1 (ICAM1) using HepaRG (AID 2283507). The procedure, abridged:
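Gain or loss of transcript in HepaRG hepatic cells is quantified by qRT-PCR after 48 h chemical exposure (up to 100 uM, half-log steps), with DMSO as baseline.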

Read-out in experiment [15]: Insulin-like growth factor-binding protein 1 (IGFBP1), IGFBP1 (gene 3484)
The experiment can be described thus: LTEA_HepaRG_IGFBP1: Life Technologies and Expression Analysis (LTEA) Assay for Insulin-like growth factor-binding protein 1 (IGFBP1) using HepaRG (AID 2283508). An outline of the steps: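 mRNA induction or loss was quantified by qRT-PCR after 48 h chemical exposure of human HepaRG cells, with 0.5% DMSO as vehicle and baseline. Concentration-response over eight points up to 100 uM.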

Read-out in experiment [16]: Interleukin 6 (IL6), IL6 (gene 3569)
The experiment can be described thus: LTEA_HepaRG_IL6: Life Technologies and Expression Analysis (LTEA) Assay for Interleukin 6 (IL6) using HepaRG (AID 2283509). The procedure, abridged: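 Differentiated human HepaRG cells, plated 48 h then switched to serum-free induction medium, were exposed in duplicate for 48 h to eight half-log concentrations up to 100 uM in 0.5% DMSO. IL6 mRNA measured by qRT-PCR, normalized to ACTB/GAPDH/POLR2A.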

Read-out in experiment [17]: Glutathione S-Transferase (GSTA2), GSTA2 (gene 2939)
The experiment can be described thus: LTEA_HepaRG_GSTA2: Life Technologies and Expression Analysis (LTEA) Assay for Glutathione S-Transferase (GSTA2) using HepaRG (AID 2283497). An outline of the steps:
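Human HepaRG cells, plated 48 h, then exposed in serum-free induction medium for 48 h to eight half-log concentrations up to 100 uM in 0.5% DMSO, duplicate. GSTA2 mRNA by qRT-PCR, normalized to ACTB/GAPDH/POLR2A; bidirectional fit versus DMSO.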

Read-out in experiment [18]: Glutathione S-transferase M3 (GSTM3), GSTM3 (gene 2947)
The experiment can be described thus: LTEA_HepaRG_GSTM3: Life Technologies and Expression Analysis (LTEA) Assay for Glutathione S-transferase M3 (GSTM3) using HepaRG (AID 2283501). An outline of the steps: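 Changes in GSTM3 expression, an oxidative-stress marker, were scored by bidirectional curve fitting against 0.5% DMSO vehicle. Human HepaRG cultures received chemicals for 48 h in duplicate, highest concentration 100 uM with half-log dilutions.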

Read-out in experiment [19]: Heat shock 70 kDa protein 1 (HSPA1A), gene 3303
The experiment can be described thus: LTEA_HepaRG_HSPA1A: Life Technologies and Expression Analysis (LTEA) Assay for Heat shock 70 kDa protein 1 (HSPA1A) using HepaRG (AID 2283502). The procedure, abridged:
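HSPA1A induction in human HepaRG liver cells is measured after 48 h of chemical treatment (100 uM maximum, 0.5% DMSO vehicle). Expression comes from qRT-PCR normalized to endogenous controls.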

Read-out in experiment [20]: Insulin Like Growth Factor 1 (IGF1), IGF1 (gene 3479)
Briefly: LTEA_HepaRG_IGF1: Life Technologies and Expression Analysis (LTEA) Assay for Insulin Like Growth Factor 1 (IGF1) using HepaRG (AID 2283506). An outline of the steps: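 Using human HepaRG liver cells, IGF1 transcript induction or suppression is measured 48 h after dosing across eight concentrations capped at 100 uM. Values derive from bidirectional concentration-response fitting with DMSO as baseline.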

Hypoxia-inducible factor 1-alpha (Homo sapiens), sequence (Q16665 whole entry, looked up): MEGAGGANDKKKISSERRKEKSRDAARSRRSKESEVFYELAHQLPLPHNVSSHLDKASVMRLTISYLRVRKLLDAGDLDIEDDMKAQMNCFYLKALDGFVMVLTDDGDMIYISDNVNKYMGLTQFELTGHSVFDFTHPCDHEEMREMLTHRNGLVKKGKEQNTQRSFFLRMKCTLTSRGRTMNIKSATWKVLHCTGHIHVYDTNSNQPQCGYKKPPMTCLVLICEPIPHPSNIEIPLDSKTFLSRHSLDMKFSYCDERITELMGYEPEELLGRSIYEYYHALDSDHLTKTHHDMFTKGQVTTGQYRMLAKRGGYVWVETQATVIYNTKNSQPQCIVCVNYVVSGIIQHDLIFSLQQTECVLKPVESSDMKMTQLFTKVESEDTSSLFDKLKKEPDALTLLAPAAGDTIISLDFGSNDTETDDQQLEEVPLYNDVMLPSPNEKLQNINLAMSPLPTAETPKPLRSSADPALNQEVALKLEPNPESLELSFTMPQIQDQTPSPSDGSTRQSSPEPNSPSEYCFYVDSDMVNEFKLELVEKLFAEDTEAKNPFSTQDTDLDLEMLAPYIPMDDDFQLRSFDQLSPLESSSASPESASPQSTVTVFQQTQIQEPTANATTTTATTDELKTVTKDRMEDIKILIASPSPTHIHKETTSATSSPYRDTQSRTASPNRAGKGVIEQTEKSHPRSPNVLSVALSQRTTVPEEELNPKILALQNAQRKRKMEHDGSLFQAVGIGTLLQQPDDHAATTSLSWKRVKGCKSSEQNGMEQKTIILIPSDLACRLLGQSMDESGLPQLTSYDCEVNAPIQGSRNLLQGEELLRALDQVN
Cytochrome P450 3A7 (Homo sapiens), sequence (P24462 whole entry, looked up): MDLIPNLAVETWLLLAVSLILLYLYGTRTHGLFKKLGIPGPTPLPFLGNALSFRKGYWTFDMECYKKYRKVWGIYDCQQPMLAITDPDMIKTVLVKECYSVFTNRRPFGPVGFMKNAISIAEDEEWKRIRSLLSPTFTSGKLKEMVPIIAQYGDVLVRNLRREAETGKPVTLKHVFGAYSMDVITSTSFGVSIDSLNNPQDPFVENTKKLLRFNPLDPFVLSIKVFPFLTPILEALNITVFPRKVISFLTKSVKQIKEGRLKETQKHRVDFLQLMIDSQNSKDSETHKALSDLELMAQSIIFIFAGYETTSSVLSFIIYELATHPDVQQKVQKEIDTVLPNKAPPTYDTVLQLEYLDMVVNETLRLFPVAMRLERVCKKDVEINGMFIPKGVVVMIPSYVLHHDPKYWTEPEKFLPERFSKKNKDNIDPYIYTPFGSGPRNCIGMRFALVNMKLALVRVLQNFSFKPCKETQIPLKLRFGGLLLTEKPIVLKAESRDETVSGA

Turning to `Cc1c2ccccc2c(C)c2c1ccc1ccccc12`, the molecule was called inactive in experiment [1], in experiment [2], in experiment [8] and in experiment [9]. Moreover, the AC50 is 30.3 µM (active) in experiment [3]; 11.9 µM (active) in experiment [4]; 50 µM (active) in [5]; 51.9 µM (active) in experiment [6]; 65.9 µM (active) in experiment [7]; 50 µM (active) in [10]. The AC50 was 90.9 µM (active) in [11]; 52.5 µM (active) in [12]; 63.3 µM (active) in experiment [13]; 82.1 µM (active) in [14]; 70.3 µM (active) in experiment [15]; 83 µM (active) in experiment [16].
Take `CC[C@@H]1C[C@H](N(Cc2cc(C(F)(F)F)cc(C(F)(F)F)c2)C(C)=O)c2cc(C(F)(F)F)ccc2N1C(=O)OC(C)C`: the result in [1], in [2], in experiment [4], in experiment [17], in experiment [8] and in [9] was inactive. Besides, the call in [10], in experiment [18], in [19], in experiment [11], in [12] and in experiment [13] was inactive. The call in experiment [14], in [15] and in experiment [16] was inactive. Further, the AC50 is 0.435 µM (active) in experiment [3], 4.3 µM (active) in experiment [5], 9.62 µM (active) in experiment [6] and 5.09 µM (active) in [20].
For `Cc1cn([C@H]2C[C@H](N=[N+]=[N-])[C@@H](CO)O2)c(=O)[nH]c1=O`, the result in experiment [1], in experiment [2], in experiment [3], in experiment [4], in [5] and in experiment [6] was inactive. In addition, the call in [7], in experiment [8], in experiment [9], in [10], in experiment [18] and in [19] was inactive. Also, the call in [12], in experiment [20], in [14], in experiment [15] and in experiment [16] was inactive.
On to `CCO[Si](CCCNC(N)=O)(OCC)OCC`, for which the call in experiment [1], in experiment [2], in [3], in experiment [4], in [5] and in experiment [6] was inactive. The outcome in experiment [17], in experiment [8], in experiment [9], in experiment [10], in experiment [18] and in [19] was inactive. Moreover, the result in [11], in experiment [12], in experiment [20], in experiment [14], in experiment [15] and in experiment [16] was inactive.
As to `CC(C)(C)c1csc(-c2cc3cc(OCc4ccccc4CC(=O)O)ccc3o2)n1`, the AC50 in [1] was 89.5 µM (active); in experiment [2], 82.3 µM (active); in [4], 81.3 µM (active); in [5] it was 32.6 µM (active); in experiment [6], 23.3 µM (active); in experiment [7], 22.5 µM (active). The AC50 in [8] was 77.2 µM (active); in [9] it was 12.1 µM (active); in [10], 85.4 µM (active); in [19] it was 78 µM (active); in [11] it was 87.3 µM (active); in experiment [12], 31.6 µM (active). In addition, the AC50 in experiment [20] was 12.4 µM (active); in experiment [15], 32.2 µM (active); in [16], 81.3 µM (active). In addition, the molecule was classed as inactive in experiment [3], in experiment [13] and in experiment [14].
With `CC(O)CC(C)(C)O` (stereo not given), the outcome in experiment [1], in experiment [2], in experiment [3], in experiment [4], in experiment [5] and in [6] was inactive. For the same molecule, the result in [7], in experiment [8], in [9], in [10], in experiment [19] and in experiment [11] was inactive. The outcome in experiment [12], in experiment [20], in experiment [14], in [15] and in [16] was inactive.
